The nature of this assay: growth inhibition of wild-type RFP versus H38-humanized GFP E. coli, dose response, H38 mutant GFP vs wild-type RFP, cherry-pick (AID 977627). The following applies: activity: measured here: wild-type RFP strain growth, at 50 µM, stronger effect = lower value.

Inconclusive results are not listed. Calls of active or inactive are those of the source. No rule for the calls is given here.

On to `O=C(COC(=O)c1cccc(O)c1)Nc1ccc(Cl)cc1C(=O)c1ccccc1`, for which the activity is -8.13% and the outcome was “inactive”.

The record behind these values is PubChem BioAssay AID977627 (Broad Institute, 2014).
